mIDH1 inhibitor = blocks human mutant IDH1 R132H enzyme; IDH1-R132H enzyme, NADPH consumption, diaphorase/resazurin fluorescence; Potency, µM (series often up to 76.6 µM), without a hit: at the highest dose activity change, negative = inhibition, most hits filed as inhibitors; 390,000 compounds, 0.093% hits; further: potency means the concentration at half of the fitted maximal effect; on the % scale 0 is the no-effect control and ±100 the full control effect; nearly all actives have a fitted effect of over 65% in size
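IDH1-R132H (0.5 ug/mL) preincubated 30 min with compound, then NADPH (0.016 mM) and alpha-KG (2 mM) added; 80 min at RT, pH 7.5. Remaining NADPH coupled via diaphorase/resazurin to fluorescence (540/590 nm); concentration-response curves normalized to no-enzyme control.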
rTrxR1 inhibitor = rat TrxR1 inhibition; recombinant rTrxR1, NADPH fluorescence consumption, selenite substrate; Potency, µM (series often up to 114 µM), for the others: at the highest dose activity change, negative = inhibition, usual class: inhibitors; 390,000 compounds, 1% hits; AID 588453; further: potency means the concentration at half of the fitted maximal effect; on the % scale 0 is the no-effect control and ±100 the full control effect; nearly all actives have a fitted effect of over 65% in size
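Rat TrxR1 (90 nM in the dispensed reagent) was pre-reduced with 400 uM NADPH for 5 min at room temperature, then incubated with compound for 15 min. After 400 uM selenite was added, NADPH fluorescence (Ex 340/Em 450 nm) was followed for 8 min.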
TrxR1 substrate = is turned over as a substrate by rat TrxR1; O89049; purified TrxR1 substrate turnover, NADPH consumption readout; Potency, µM (titrated, usually from 114 µM), for the others: at the highest dose activity change, negative = substrate turnover; 390,000 compounds, 0.01% hits; further: potency means the concentration at half of the fitted maximal effect; on the % scale 0 is the no-effect control and ±100 the full control effect; nearly all actives have a fitted effect of over 50% in size
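Rat TrxR1, dispensed at 90 nM, was prereduced with 400 uM NADPH (final) for 5 min at ~22 deg C, then incubated with compound 15 min before 400 uM selenite. A first-read NADPH fluorescence drop versus no-compound background flagged substrates.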
LDHA block = LDHA (human) enzyme inhibition; activity change, % (values are at about 110 or 230 µM); P00338; AID 1347041; purified LDHA, NADH/diaphorase-resazurin fluorescence; stronger effect = lower value; 480,000 compounds, 0.15% hits; in the data active means activity change below about -30%; inconclusive means mostly about -25% to -30%;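 further: plate controls were DMSO wells for no effect and wells without enzyme for full effect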
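Human LDH5 at 2 nM final in Tris HCl pH 7.4 with 0.06 mM NADH and 0.2 mM pyruvate, reacted 5 minutes at room temperature. Remaining NADH coupled via diaphorase/resazurin; resorufin fluorescence read at 0 and 20 minutes, normalized to enzyme-free and DMSO wells.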
PKM2 activator = increases activity of human pyruvate kinase M2. purified PKM2, Kinase-Glo ATP luminescence, activation; response scale: 0% is enzyme alone, no compound. Potency, µM (series often up to 57.5 µM), inactives show at the highest dose activation, hits mostly activators. 260,000 compounds, 0.34% hits. AID 1631; further: potency means the concentration at half of the fitted maximal effect; on the % scale 0 is the no-effect control and ±100 the full control effect; nearly all actives have a fitted effect of over 55% in size
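Kinase-Glo luminescence reports ATP generated from ADP (0.1 mM) and PEP (0.5 mM) by purified hPK-M2 after 1 h at room temperature, pH 7.2 imidazole buffer; intermediate enzyme activity allows detecting inhibitors and activators.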
GLS inh = blocks human kidney-isoform glutaminase activity; Potency, µM (titrated, usually from 45.5 µM), for inactives: at the top dose activity change, negative = inhibition, hits mostly inhibitors; AID 624170; O94925; 410,000 compounds, 0.21% hits; GLS enzymatic activity, qHTS titration; further: potency means the concentration at half of the fitted maximal effect; on the % scale 0 is the no-effect control and ±100 the full control effect
Target sequence (O94925 whole entry, looked up, canonical isoform): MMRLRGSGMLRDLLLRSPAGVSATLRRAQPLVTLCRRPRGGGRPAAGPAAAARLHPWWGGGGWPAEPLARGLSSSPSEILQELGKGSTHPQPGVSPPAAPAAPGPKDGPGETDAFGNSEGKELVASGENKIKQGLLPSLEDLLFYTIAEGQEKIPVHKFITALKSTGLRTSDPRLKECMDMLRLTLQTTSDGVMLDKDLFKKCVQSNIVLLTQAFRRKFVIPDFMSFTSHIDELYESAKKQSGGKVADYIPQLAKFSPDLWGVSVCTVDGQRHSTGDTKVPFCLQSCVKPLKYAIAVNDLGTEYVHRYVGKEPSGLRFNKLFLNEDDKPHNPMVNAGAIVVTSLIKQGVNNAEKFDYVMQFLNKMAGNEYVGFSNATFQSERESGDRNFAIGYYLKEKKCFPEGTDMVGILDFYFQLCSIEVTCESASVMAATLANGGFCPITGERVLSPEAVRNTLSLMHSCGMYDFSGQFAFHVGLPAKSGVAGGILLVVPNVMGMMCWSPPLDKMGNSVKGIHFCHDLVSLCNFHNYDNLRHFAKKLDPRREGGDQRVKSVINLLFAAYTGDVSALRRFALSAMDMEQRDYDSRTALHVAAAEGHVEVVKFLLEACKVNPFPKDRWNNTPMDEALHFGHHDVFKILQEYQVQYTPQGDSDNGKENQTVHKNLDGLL
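Human kidney-isoform GLS in 45 mM KH2PO4 pH 8.2, 0.02% Tween-20, with compound, started with 1mM L-Glutamine (added stock). Glutamate oxidase/HRP/Amplex red coupled fluorescence read at start and after 30 min at RT.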
Resorufin autofl = autofluorescence interference, mutant IDH1 hit counter-screen; inhibition of signal, % at 51.2 µM; 750 tested, under 10 active; AID 623980; shares compounds with mIDH1 inhibitor; Resorufin detection reagent fluorescence interference, cell-free;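 further: 0% = wells with normal resorufin and full inhibition = wells lacking resorufin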
WT IDH1 inh = inhibits human wild-type IDH1, mutant selectivity check. shares compounds with mIDH1 inhibitor. Potency, µM (top dose mostly 115 µM), inactives show at the highest dose activity change, negative = inhibition, actives largely listed as inhibitors. 750 compounds, 9% hits. WT IDH1 enzyme, NADPH diaphorase/resazurin fluorescence;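 further: potency means the concentration at half of the fitted maximal effect; 0% = full WT IDH1 enzyme control and full inhibition = no enzyme wells; nearly all actives have a fitted effect of over 55% in size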
IDH1 R132H conf = inhibits human mutant IDH1 enzyme in cherrypick confirmation | shares compounds with mIDH1 inhibitor | IDH1 R132H enzyme, NADPH diaphorase/resazurin fluorescence | Potency, µM (titrated, usually from 76.6 µM), without a hit: at the highest dose activity change, negative = inhibition, most hits filed as inhibitors | 750 compounds, 83% hits | AID 624002; further: potency means the concentration at half of the fitted maximal effect; nearly all actives have a fitted effect of over 50% in size
Numbers without * were called inactive; i = inactive; ? = inconclusive; · = no result given; [ ] = another dose, or the depositor's remark. An excerpt weighted towards active compounds, which were near 1.4% of everything screened. Unless noted, the call rests on the fitted dose curve; in most records, active means well fitted curve in the direction sought with a large enough effect; inconclusive means small, poorly fitted or top-dose-only effect, or another doubt; inactive means no such curve, though single readings can be large; an effect the other way counts as inactive or inconclusive.

SMILES	mIDH1 inhibitor	rTrxR1 inhibitor	TrxR1 substrate	LDHA block	PKM2 activator	GLS inh	Resorufin autofl	WT IDH1 inh	IDH1 R132H conf
Cc1cc(C)c(O)c(-c2n[nH]c3c2C(c2cccc(O)c2)N(Cc2ccco2)C3=O)c1 (stereo not given)	16.5µM*	1.9%	-11.4%	-0.7	1.1%	-6.8%	-7.8	50.1µM*	22.4µM*
CCCOC(=O)CSC1=C(C#N)C(c2ccccc2OC)C(C#N)C(=O)N1 (stereo not given)	?	-20.0%	-6.6%	-16.0	-1.9%	15.1%	6.4	90.9%	44.7µM*
COC(=O)[C@@]12CCCCN1[C@H](c1ccc(-c3ccc4c(c3)OCO4)c(OC)c1)[C@@H]1C(=O)N(C)C(=O)[C@@H]12	?	27.4%[57.1 µM]	14.3%[57.1 µM]	-0.7	·	0.8%	10.0	2.6%	11.2µM*
Cn1cc(S(=O)(=O)c2cccc(Cl)c2)c(=O)c2cc(F)c(N3CCCCC3)cc21	?	13.2%	71.5%	0.7	·	-0.6%	3.4	3.2%	12.6µM*
CCn1c2ccccc2c2cc(C3C(C#N)=C(N)Oc4n[nH]c(COC)c43)ccc21 (stereo not given)	52.1µM*	8.2%[57.1 µM]	11.2%[57.1 µM]	6.6	8.2%	0.0%	4.5	-4.1%	20µM*
Cc1ccc(/C=N/Nc2ccc(S(=O)(=O)Nc3ccc(Cl)cc3)cc2[N+](=O)[O-])cc1	·	·	·	5.2	·	·	·	·	·
COc1ccc(CC(=O)Nc2sc3c(c2C(N)=O)CCCC3)cc1	0.0%	19.2%	4.5%	-3.3	·	6.0%	·	·	·
COc1cccc(NS(=O)(=O)c2ccc3c(c2)CCN3C(C)=O)c1	0.1%	10.1%[57.1 µM]	11.2%	2.6	·	0.5%	·	·	·
NC1=NC(=O)C(=Cc2ccccc2)S1	-0.6%	-20.5%[11.4 µM]	-7.8%[11.4 µM]	-0.4	·	4.6%	·	·	·
CC[N+](C)(CC)CCCOC(=O)C1(c2ccccc2)CCCC1	·	·	·	3.7	·	·	·	·	·
CCOc1ccc(C2c3c(-c4ccccc4O)n[nH]c3C(=O)N2Cc2cccnc2)cc1OC (stereo not given)	?	4.0%	-5.6%	10.0	·	10.8%	0.5	-11.9%	31.6µM*
CC(=O)C1=C(c2cccc([N+](=O)[O-])c2)N(C(C)=O)n2c(C)nnc2S1	20.7µM*	?	6.2%	?	?	?	-8.8	i	3.16µM*
O=C(CCl)c1ccc(Cc2ncc(C(F)(F)F)cc2Cl)s1	?	-48.7%	8.4%[57.1 µM]	-1.4	1.1%	-0.7%	-11.6	?	22.4µM*
COc1ccc2nc(Nc3ncc4c(n3)CC(C)CC4=O)nc(C)c2c1 (stereo not given)	·	·	·	-0.9	·	·	·	·	·
CCC(c1nnc(SCc2nc3ccccc3s2)n1Cc1ccccc1)N(C)C (stereo not given)	-4.4%	-1.4%[57.1 µM]	5.9%	-5.4	-3.3%	9.3%	·	·	·
COc1ccc(-c2c(-c3ccsc3)oc(=O)c3cc(OC)c(OC)cc23)cc1	11.2µM*	48.3%	18.8%[57.1 µM]	-2.9	·	5.1%	5.2	-0.4%	8.91µM*
O=C1c2c(O)cc(O)cc2OC(c2ccc(O)c(O)c2)C1O (stereo not given)	·	?	4.4%[57.1 µM]	·	·	·	·	·	·
CCCOc1ccc(C2C(C(=O)c3ccc(C)o3)=C(O)C(=O)N2Cc2ccco2)cc1OCC (stereo not given)	52.1µM*	?	-16.0%	-0.9	1.5%	18.4%	-1.5	5.5%	?
COc1ccc(Cl)cc1S(=O)(=O)N1CCN(S(=O)(=O)c2ccc3c(c2)OCCO3)CC1	·	·	·	-1.7	·	·	·	·	·
CCS(=O)(=O)Nc1cccc(C2=NN(S(=O)(=O)c3ccccc3)C(c3ccco3)C2)c1 (stereo not given)	-4.8%	?	-4.5%	-3.9	?	-6.1%	·	·	·
Cc1oc2cc(OC(=O)c3ccc(S(C)(=O)=O)cc3)ccc2c(=O)c1-c1ccccc1	·	·	·	-1.9	·	·	·	·	·
CSC(C)C(=O)NC(C)c1ccccc1Br (stereo not given)	·	·	·	-1.7	·	·	·	·	·
CC(C)N1CC=C2C(C#N)=C(N)C(C#N)(C#N)C(c3ccccc3)C2C1 (stereo not given)	?	12.2%	85.0%	9.2	-3.7%	-29.9%	·	·	·
CC(=O)c1cccc(N(C(=O)c2ccco2)C(C(=O)NC2CCCCC2)c2ccc(C)o2)c1 (stereo not given)	?	-6.6%[57.1 µM]	7.7%[57.1 µM]	-5.5	-0.4%	-1.2%	1.1	0.9%	39.8µM*
Cc1[nH]c2ccccc2c1CC#N	-8.8%	-14.4%	6.1%	-0.4	-5.2%	25.5%	·	·	·
CNc1c(NS(=O)(=O)c2ccc(C)cc2)c(=O)oc2ccccc12	·	·	·	-2.2	·	·	·	·	·
CCCc1nc(SC)ncc1C(=O)NCc1ccc(C)cc1	·	·	·	0.5	·	·	·	·	·
COc1ccc(-c2oc3cc(OC(C)=O)cc(OC(C)=O)c3c(=O)c2OC)cc1	?	13.6%	20.6%	2.8	·	-4.1%	-2.9	-3.9%	28.2µM*

Screening data from PubChem.
